Measurements: PubChem BioAssay (Tox21)
Records with an inconclusive call do not appear. Entries that show only a call come without a potency. Active and inactive are the calls of the source. Unless noted, the call rests on the fitted dose curve.

Experiments:
[1] = Nuclear factor erythroid 2-related factor 2/antioxidant responsive element (Nrf2/ARE) small molecule agonists: qHTS cell viability counter screen in human keratinocytes (AID 1919968; active means well fitted curve in the direction sought with a large enough effect in the repeat runs; an effect the other way counts as inactive or inconclusive; further: nearly all actives have a fitted effect of over 55% in size)
How it was run: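 After a 5 h attachment period, ARE-reporter keratinocytes were dosed with compounds in DMSO and then cultured 23 h at 37 C. Cell viability came from CellTiter-Fluor signal read after a further 1 h.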

[2] = Nuclear factor erythroid 2-related factor 2/antioxidant responsive element (Nrf2/ARE) small molecule agonists: luciferase reporter gene qHTS assay in human keratinocytes (AID 1919969); further: nearly all actives have a fitted effect of over 35% in size; further: potency means the concentration at half of the fitted maximal effect
[3] = target: Gonadotropin-releasing hormone receptor (Homo sapiens) (UniProt P30968); test: Human gonadotropin-releasing hormone receptor (GnRHR) small molecule agonists, calcium flux assay in GnRHR-HEK293 cells (AID 1920063); further: nearly all actives have a fitted effect of over 35% in size
Gonadotropin-releasing hormone receptor (Homo sapiens), sequence (P30968 whole entry, looked up): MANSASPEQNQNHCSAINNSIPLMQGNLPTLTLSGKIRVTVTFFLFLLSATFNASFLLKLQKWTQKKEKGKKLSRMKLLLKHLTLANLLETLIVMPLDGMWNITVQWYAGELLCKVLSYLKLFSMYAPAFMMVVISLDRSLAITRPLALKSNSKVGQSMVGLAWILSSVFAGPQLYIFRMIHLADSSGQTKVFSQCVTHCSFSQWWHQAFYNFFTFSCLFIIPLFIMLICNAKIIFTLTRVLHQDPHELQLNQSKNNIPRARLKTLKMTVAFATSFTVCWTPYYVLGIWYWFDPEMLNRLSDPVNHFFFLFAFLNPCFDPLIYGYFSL
How it was run: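 We seeded human GnRHR-expressing HEK293 cells for 18 hours, loaded them with calcium dye for an hour at 37 C, added test compounds, and recorded fluorescence intensity kinetically for three minutes.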

[4] = target: KiSS-1 receptor (Homo sapiens) (UniProt Q969F8); test: Human kisspeptin (KISS1R) small molecule agonists, calcium flux assay in KISS1R-HEK293 cells (AID 1920064; active means well fitted curve in the direction sought with a large enough effect in the repeat runs; an effect the other way counts as inactive or inconclusive)
KiSS-1 receptor (Homo sapiens), sequence (Q969F8 whole entry, looked up): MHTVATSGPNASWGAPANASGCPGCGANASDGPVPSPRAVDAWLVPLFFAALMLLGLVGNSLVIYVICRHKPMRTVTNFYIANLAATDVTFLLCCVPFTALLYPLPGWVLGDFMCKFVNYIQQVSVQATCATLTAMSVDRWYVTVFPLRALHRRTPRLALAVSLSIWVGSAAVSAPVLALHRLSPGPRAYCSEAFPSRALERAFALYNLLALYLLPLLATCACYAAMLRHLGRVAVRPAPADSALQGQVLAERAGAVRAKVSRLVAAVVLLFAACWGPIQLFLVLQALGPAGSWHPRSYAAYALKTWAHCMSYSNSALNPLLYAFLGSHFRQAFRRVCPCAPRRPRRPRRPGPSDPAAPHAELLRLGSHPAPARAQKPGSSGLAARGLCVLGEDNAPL
How it was run: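 Kinetic calcium assay, 1 s sampling over 3 min at Ex/Em 480/540, in HEK293 cells engineered with human KISS1R; compounds delivered in DMSO after 1 h dye loading.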

[5] = G protein-coupled receptor (GPCR) small molecule agonists, calcium flux assay: HEK293 wild type cell line counter screen (AID 1920065)
How it was run: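 Calcium-sensitive dye, loaded 1 h at 37 C into cells cultured 18 h, reports compound-evoked calcium release as fluorescence (Ex/Em 480/540), measured over 3 min. Agonist mode; 15-point titrations, triplicate.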

[6] = p53 small molecule agonists, cell-based qHTS assay with rat liver microsomes (AID 1963578)
How it was run: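 With rat liver microsomes and NADPH present (0.5 mg/mL final each), p53RE-bla cells are treated with compound for 16 h at 37 C. LiveBLAzer detection mixture is then applied for 2 h at room temperature in the dark.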

[7] = p53 small molecule agonists, cell-based qHTS assay with human liver microsomes: qHTS cell viability counter screen (AID 1963579); further: nearly all actives have a fitted effect of over 45% in size
How it was run: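 In this multiplexed counter screen, the reporter plates were subsequently treated with CellTiter-Glo so that cell viability, reflected by luminescence, could be recorded for p53RE-bla cells dosed 16 h with compounds under microsomal activation (HLM and NADPH).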

[8] = p53 small molecule agonists, cell-based qHTS assay with rat liver microsomes: qHTS cell viability counter screen (AID 1963580); further: nearly all actives have a fitted effect of over 45% in size
How it was run: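 p53RE-bla HCT-116 cells were exposed 16 h at 37 C to compounds with rat liver microsomes (0.5 mg/mL) and NADPH (0.5 mg/mL). Viability was measured in the same wells as ATP content by CellTiter-Glo luminescence.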

[9] = p53 small molecule agonists, cell-based qHTS assay: qHTS cell viability counter screen (AID 1963581); further: nearly all actives have a fitted effect of over 45% in size
How it was run: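 Following 5 h attachment, HCT-116 p53RE-bla cells took up compound for 16 h at 37 C; the reporter was read with B/G FRET substrate (2 h RT), and viability then via CellTiter-Glo ATP luminescence.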

[10] = p53 small molecule agonists, cell-based qHTS assay (AID 1963582; active means well fitted activation curve with a large enough effect in the signal ratio in the repeat runs, not every such curve was filed as active; the % refers to the signal ratio)
How it was run: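 In this cell-based concentration-response screen, a p53 response element drives beta-lactamase; cells received DMSO-borne compounds after 5 h culture and were incubated a further 16 h before FRET substrate development.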

[11] = target: 5-hydroxytryptamine receptor 2A (Homo sapiens) (UniProt P28223); test: 5-hydroxytryptamine receptor 2A (HTR2A) small molecule agonists, cell-based qHTS assay (AID 1963587); further: nearly all actives have a fitted effect of over 30% in size
5-hydroxytryptamine receptor 2A (Homo sapiens), sequence (P28223 whole entry, looked up): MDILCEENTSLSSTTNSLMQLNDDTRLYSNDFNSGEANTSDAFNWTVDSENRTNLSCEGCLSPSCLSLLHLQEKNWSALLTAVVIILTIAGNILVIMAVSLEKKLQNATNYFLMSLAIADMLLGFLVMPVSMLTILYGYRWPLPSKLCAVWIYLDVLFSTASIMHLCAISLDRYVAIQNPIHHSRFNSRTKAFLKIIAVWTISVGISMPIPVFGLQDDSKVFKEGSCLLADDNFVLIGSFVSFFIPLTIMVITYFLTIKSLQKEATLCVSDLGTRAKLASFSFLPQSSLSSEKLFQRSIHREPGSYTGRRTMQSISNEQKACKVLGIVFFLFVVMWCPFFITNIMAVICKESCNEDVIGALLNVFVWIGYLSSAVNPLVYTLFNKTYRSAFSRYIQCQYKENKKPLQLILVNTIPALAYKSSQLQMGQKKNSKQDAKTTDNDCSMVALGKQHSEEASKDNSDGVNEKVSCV
How it was run: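 CHO cells stably expressing human HTR2A, plated 18 h, loaded with calcium dye 1 h at 37 C. Agonist mode: compounds added and intracellular calcium fluorescence recorded kinetically for 2 min at 1 sec intervals.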

[12] = target: Muscarinic acetylcholine receptor M1 (Homo sapiens) (UniProt P11229); test: Cholinergic receptor muscarinic 1 (CHRM1) small molecule antagonists, cell-based qHTS assay (AID 1963588); further: nearly all actives have a fitted effect of over 40% in size
Muscarinic acetylcholine receptor M1 (Homo sapiens), sequence (P11229 whole entry, looked up): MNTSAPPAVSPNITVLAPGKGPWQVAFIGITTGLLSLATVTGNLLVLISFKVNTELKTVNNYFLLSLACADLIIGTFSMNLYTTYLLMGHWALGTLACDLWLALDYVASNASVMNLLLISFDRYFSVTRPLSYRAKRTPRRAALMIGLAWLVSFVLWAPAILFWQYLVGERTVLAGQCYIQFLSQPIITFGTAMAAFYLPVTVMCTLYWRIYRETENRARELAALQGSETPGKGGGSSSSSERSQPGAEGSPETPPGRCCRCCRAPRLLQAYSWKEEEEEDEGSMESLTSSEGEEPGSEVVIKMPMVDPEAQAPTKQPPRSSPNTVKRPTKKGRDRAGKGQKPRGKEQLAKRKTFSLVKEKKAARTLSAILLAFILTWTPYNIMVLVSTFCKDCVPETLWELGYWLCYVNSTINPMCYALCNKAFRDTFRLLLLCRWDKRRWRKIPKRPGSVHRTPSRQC
How it was run: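 CHRM1-CHO calcium-flux assay, antagonist mode. Cells were seeded 18 h, dye-loaded 1 h at 37 C and given compound for 5 min at RT, then acetylcholine was added at 50nM. FDSS fluorescence was read 3 min; 15 concentrations, three runs.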

[13] = target: Muscarinic acetylcholine receptor M1 (Homo sapiens) (UniProt P11229); test: Cholinergic receptor muscarinic 1 (CHRM1) small molecule agonists, cell-based qHTS assay (AID 1963589); further: nearly all actives have a fitted effect of over 35% in size
How it was run: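 Measures agonist-induced intracellular calcium rise. Stable human CHRM1 CHO line, 1 h dye load at 37 C, compounds from DMSO, kinetic fluorescence read.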

[14] = cAMP Responsive Elements (CRE) small molecule agonists, cell-based qHTS assay (AID 1963590)
How it was run: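 A CRE-responsive beta-lactamase reporter in HEK 293T cells was used. Treatment ran 3 h at 37 C; detection used LiveBLAzer B/G FRET substrate for 2 h at room temperature.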

[15] = target: Beta-2 adrenergic receptor (Homo sapiens) (UniProt P07550); test: Adrenergic beta2 receptor (ADRB2) small molecule antagonists, cell-based qHTS assay (AID 1963592); further: series mostly up to about 92 µM; nearly all actives have a fitted effect of over 50% in size
Beta-2 adrenergic receptor (Homo sapiens), sequence (P07550 whole entry, looked up): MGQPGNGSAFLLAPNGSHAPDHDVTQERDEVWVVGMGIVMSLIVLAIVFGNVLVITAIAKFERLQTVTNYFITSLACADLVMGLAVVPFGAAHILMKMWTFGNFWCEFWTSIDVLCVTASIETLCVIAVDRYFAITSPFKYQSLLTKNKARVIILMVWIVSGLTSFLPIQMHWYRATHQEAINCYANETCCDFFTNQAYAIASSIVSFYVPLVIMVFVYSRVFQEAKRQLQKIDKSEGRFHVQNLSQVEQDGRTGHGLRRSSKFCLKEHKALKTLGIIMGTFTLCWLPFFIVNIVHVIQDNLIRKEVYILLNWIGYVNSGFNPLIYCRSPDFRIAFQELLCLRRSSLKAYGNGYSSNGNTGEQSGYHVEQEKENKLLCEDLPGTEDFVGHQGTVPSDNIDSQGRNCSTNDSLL
How it was run: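 Cells (CHO, stable ADRB2 overexpression) incubated 18-20hr at 37C; compounds added from DMSO; agonist mix (1nM isoproterenol, 100uM IBMX, 25uM Ro-20-1724) added; 0.5hr RT; d2-cAMP and anti-cAMP-cryptate added; 1hr RT; 665/615 nm read.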

[16] = target: D(2) dopamine receptor (Homo sapiens) (UniProt P14416); test: Dopamine D2 receptor (DRD2) small molecule antagonists, cell-based qHTS assay (AID 1963595; active means well fitted inhibition curve with a large enough effect in the signal ratio in the repeat runs, with a control signal flat; the % refers to the signal ratio)
D(2) dopamine receptor (Homo sapiens), sequence (P14416 whole entry, looked up): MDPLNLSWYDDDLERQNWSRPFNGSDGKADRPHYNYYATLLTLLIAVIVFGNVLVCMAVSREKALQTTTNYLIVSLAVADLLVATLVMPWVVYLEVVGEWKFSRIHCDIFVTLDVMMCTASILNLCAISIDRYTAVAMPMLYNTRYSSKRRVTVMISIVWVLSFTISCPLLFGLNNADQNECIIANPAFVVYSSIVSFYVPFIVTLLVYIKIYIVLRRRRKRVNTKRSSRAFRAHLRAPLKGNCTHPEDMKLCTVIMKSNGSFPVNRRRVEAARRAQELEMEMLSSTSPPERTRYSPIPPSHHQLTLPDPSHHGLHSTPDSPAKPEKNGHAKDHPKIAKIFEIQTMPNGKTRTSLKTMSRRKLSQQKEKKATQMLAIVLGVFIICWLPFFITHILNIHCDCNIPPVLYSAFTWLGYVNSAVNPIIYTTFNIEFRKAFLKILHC
How it was run: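 Human DRD2 antagonist qHTS measuring cAMP by HTRF. The cells are exposed to compound for 10 min, then to NKH477 (200 nM) and quinpirole (12 nM) for 30 min at RT, with Ro20-1724 (0.1 mM) present throughout.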

[17] = target: 5-hydroxytryptamine receptor 2A (Homo sapiens) (UniProt P28223); test: 5-hydroxytryptamine receptor 2A (HTR2A) small molecule antagonists, cell-based qHTS assay (AID 1963586); further: nearly all actives have a fitted effect of over 45% in size
How it was run: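 Antagonist-mode intracellular calcium assay: DOI (4 nM) added after 5 min compound pre-incubation at room temperature to dye-loaded HTR2A-CHO cells. Fluorescence followed for 3 min, sampled every second.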

[18] = cAMP Responsive Elements (CRE) small molecule antagonists, cell-based qHTS assay (AID 1963591; active means well fitted inhibition curve with a large enough effect in the signal ratio in the repeat runs, not every such curve was filed as active; the % refers to the signal ratio)
How it was run: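 HEK293T cells carrying a CRE-driven beta-lactamase reporter receive compound and NKH477 (0.25 uM final) for 3 h. Fluorescence from LiveBLAzer B/G FRET substrate is read after 2 h at room temperature.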

[19] = target: D(2) dopamine receptor (Homo sapiens) (UniProt P14416); test: Dopamine D2 receptor (DRD2) small molecule agonists, cell-based qHTS assay (AID 1963594); further: nearly all actives have a fitted effect of over 35% in size
How it was run: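 HEK293 cells stably expressing human DRD2, pre-treated with PDE inhibitor Ro20-1724 (0.1 mM final) and compound 10 min at room temperature, then stimulated with NKH477 (200nM […]) for 30 min. cAMP read by HTRF (665/620 nm).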

SMILES | Potency [1] | Potency [2] | Potency [3] | outcome [4] | outcome [5] | Potency [6] | Potency [7] | Potency [8] | Potency [9] | Potency [10] | Potency [11] | Potency [12] | Potency [13] | Potency [14] | Potency [15] | Potency [16] | Potency [17] | Potency [18] | Potency [19]
NS(=O)(=O)Cc1noc2ccccc12 | inactive | inactive | inactive | inactive | inactive | inactive | inactive | inactive | inactive | inactive | inactive | inactive | inactive | inactive | inactive | inactive |  |  | 
CCCCC(=O)OCC(=O)[C@H]1[C@H](C)C[C@H]2[C@@H]3C[C@H](F)C4=CC(=O)C=C[C@]4(C)[C@@]3(F)[C@@H](O)C[C@@]21C | inactive | inactive | inactive | inactive | inactive | inactive | inactive | inactive | inactive | inactive | inactive | inactive | inactive |  | inactive | inactive | inactive | inactive | inactive
CCCCCCOC(=O)C(C)C | inactive | inactive | inactive | inactive | inactive | inactive | inactive | inactive | inactive | inactive | inactive | inactive | inactive | inactive | inactive | inactive | inactive |  | inactive
COc1ccc(-n2nc(CCC(=O)N(C)O)cc2-c2ccc(Cl)cc2)cc1 | inactive | inactive | inactive | inactive | inactive | inactive | inactive | inactive | inactive | inactive | inactive |  | inactive |  | inactive | inactive | inactive | inactive | inactive
C1=C\CC/C=C\CC/1 | inactive | inactive | inactive | inactive | inactive | inactive | inactive | inactive | inactive | inactive | inactive | inactive | inactive | inactive | inactive | inactive |  | inactive | inactive
CN(C)CC/C=C1/c2ccccc2COc2ccc(CC(=O)O)cc21 | inactive | inactive | inactive | inactive | inactive | inactive | inactive | inactive | inactive | inactive | inactive |  | inactive | inactive | inactive | inactive |  | inactive | inactive
c1ccc(SSc2ccccc2)cc1 | inactive | 27.5 µM (active) | inactive | inactive | inactive | inactive | inactive | inactive | inactive | inactive | inactive |  | inactive |  | inactive | inactive | inactive | inactive | inactive
CCC(C)c1nccnc1OC (centres undefined) | inactive | inactive | inactive | inactive | inactive | inactive | inactive | inactive | inactive | inactive | inactive | inactive | inactive | inactive |  | inactive | inactive |  | inactive
O=P(O)(O)OCC(O)CO (centres undefined) | inactive | inactive | inactive | inactive | inactive | inactive | inactive | inactive | inactive | inactive | inactive | inactive | inactive | inactive | inactive | inactive |  | inactive | inactive
COC(C)(C)CCCC(C)CC=O (centres undefined) | inactive | inactive | inactive | inactive | inactive | inactive | inactive | inactive | inactive | inactive | inactive | inactive | inactive |  | inactive | inactive | inactive |  | inactive
C=COCC1CCC(COC=C)CC1 (centres undefined) | inactive | inactive | inactive | inactive | inactive | inactive | inactive | inactive |  | inactive | inactive | inactive | inactive | inactive | inactive | inactive | inactive | inactive | 
CC(C)(C)c1nnc(NS(=O)(=O)c2ccccc2)s1 | inactive | inactive | inactive | inactive | inactive | inactive | inactive | inactive | inactive | inactive | inactive | inactive | inactive | inactive | inactive | inactive |  | inactive | 
CC(C)(C)C(=O)CC(=O)C(C)(C)C | inactive | inactive | inactive | inactive | inactive | inactive | inactive | inactive | inactive | inactive |  | inactive | inactive | inactive | inactive | inactive | inactive | inactive | 
CC(=O)CC(c1ccc([N+](=O)[O-])cc1)c1c(O)c2ccccc2oc1=O (centres undefined) | inactive | inactive | inactive | inactive | inactive | inactive | inactive | inactive | inactive | inactive | inactive | inactive | inactive | inactive |  | inactive | inactive | inactive | inactive
CCCCCCCC(C)=O | inactive | inactive | inactive | inactive | inactive | inactive | inactive | inactive | inactive | inactive | inactive | inactive | inactive | inactive |  | inactive | inactive |  | inactive
